Source: PubChem BioAssay
A number with no mark means an inactive call. The source made the active and inactive calls. Rule as the data show it, unless noted: active = inhibition above about 25%; inactive = the rest.

How the values were obtained:
[1] = target: Nuclear receptor coactivator 3 (Homo sapiens) (UniProt Q9Y6Q9); experiment: NCOA3 GAL4-fusion reporter inhibition – cell-based, luminescence, quadruplicate, confirmation (AID 588792;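 active = mean inhibition over 43.08%, the solvent-only control mean plus 3 SD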;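 also: 0% = DMSO treated cells and 100% = gossypol at 36 µM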); details: HEK293 GAL4-SRC3 luciferase reporter, at 3.6 µM, active compounds read high
[2] = tested on: transactivating tegument protein VP16 (Human herpesvirus 1), Gal4-VP16 luciferase reporter; experiment: repression of VP16-driven luciferase reporter – cell-based, luminescence, high throughput, counter-screen for SRC3 inhibitor project (AID 588794; in the data active = inhibition above about 30%); details: mammalian cells, at 3.6 µM, active compounds read high
[3] = target: Nuclear receptor coactivator 1 (Homo sapiens) (UniProt Q15788); experiment: NCOA1 GAL4-fusion reporter inhibition – cell-based, luminescence, quadruplicate, confirmation (AID 588820;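 active = mean inhibition above 46.68%, the untreated control wells mean plus 3 SD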;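 also: 0% = DMSO wells and 100% = gossypol 36 µM treated wells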); details: HEK293 GAL4-SRC1 luciferase reporter, at 3.6 µM, active compounds read high
[4] = repression of VP16-driven luciferase reporter – cell-based, luminescence, high throughput, counter-screen for SRC1 inhibitor project (AID 588824); details: cell-based VP16 transactivation luciferase luminescence; at 3.6 µM; active compounds read high

Sequence of Nuclear receptor coactivator 3 (Homo sapiens) (Q9Y6Q9 whole entry, looked up, the tested form may be a part): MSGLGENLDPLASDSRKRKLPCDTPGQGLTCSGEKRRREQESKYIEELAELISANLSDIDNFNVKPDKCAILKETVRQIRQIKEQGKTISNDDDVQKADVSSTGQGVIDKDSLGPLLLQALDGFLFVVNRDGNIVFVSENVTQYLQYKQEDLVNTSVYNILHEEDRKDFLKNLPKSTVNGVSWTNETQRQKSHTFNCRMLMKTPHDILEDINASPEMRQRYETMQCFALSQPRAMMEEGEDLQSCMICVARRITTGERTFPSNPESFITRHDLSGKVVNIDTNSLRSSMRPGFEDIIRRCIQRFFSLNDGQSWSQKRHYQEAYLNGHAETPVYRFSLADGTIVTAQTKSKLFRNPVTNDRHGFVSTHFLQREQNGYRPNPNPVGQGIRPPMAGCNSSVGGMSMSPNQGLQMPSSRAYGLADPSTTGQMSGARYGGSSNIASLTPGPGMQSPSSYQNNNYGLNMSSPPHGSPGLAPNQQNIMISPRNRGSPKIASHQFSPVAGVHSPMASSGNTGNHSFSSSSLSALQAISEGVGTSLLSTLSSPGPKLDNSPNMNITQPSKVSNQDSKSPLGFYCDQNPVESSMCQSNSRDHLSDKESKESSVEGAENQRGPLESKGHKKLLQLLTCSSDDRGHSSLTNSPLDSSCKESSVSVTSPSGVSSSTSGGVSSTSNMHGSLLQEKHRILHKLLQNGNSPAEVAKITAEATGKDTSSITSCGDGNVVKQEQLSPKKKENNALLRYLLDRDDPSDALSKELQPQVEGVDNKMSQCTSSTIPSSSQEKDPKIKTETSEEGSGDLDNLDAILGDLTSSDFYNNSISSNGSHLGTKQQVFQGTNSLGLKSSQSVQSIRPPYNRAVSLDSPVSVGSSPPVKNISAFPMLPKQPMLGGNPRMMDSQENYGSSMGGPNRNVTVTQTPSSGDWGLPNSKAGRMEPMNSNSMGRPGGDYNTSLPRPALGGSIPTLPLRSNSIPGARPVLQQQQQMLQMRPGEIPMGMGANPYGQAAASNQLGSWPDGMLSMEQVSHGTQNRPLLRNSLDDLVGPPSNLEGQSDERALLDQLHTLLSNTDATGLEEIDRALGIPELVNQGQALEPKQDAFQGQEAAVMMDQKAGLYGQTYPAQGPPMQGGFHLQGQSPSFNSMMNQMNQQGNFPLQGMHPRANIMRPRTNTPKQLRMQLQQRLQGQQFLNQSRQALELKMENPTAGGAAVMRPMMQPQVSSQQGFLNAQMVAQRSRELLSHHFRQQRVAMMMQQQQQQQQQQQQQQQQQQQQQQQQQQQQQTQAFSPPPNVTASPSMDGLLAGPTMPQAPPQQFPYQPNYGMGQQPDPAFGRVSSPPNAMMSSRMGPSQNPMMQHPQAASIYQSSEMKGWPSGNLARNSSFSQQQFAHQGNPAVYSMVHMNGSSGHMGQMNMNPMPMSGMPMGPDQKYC
Sequence of Nuclear receptor coactivator 1 (Homo sapiens) (Q15788 whole entry, looked up, the tested form may be a part): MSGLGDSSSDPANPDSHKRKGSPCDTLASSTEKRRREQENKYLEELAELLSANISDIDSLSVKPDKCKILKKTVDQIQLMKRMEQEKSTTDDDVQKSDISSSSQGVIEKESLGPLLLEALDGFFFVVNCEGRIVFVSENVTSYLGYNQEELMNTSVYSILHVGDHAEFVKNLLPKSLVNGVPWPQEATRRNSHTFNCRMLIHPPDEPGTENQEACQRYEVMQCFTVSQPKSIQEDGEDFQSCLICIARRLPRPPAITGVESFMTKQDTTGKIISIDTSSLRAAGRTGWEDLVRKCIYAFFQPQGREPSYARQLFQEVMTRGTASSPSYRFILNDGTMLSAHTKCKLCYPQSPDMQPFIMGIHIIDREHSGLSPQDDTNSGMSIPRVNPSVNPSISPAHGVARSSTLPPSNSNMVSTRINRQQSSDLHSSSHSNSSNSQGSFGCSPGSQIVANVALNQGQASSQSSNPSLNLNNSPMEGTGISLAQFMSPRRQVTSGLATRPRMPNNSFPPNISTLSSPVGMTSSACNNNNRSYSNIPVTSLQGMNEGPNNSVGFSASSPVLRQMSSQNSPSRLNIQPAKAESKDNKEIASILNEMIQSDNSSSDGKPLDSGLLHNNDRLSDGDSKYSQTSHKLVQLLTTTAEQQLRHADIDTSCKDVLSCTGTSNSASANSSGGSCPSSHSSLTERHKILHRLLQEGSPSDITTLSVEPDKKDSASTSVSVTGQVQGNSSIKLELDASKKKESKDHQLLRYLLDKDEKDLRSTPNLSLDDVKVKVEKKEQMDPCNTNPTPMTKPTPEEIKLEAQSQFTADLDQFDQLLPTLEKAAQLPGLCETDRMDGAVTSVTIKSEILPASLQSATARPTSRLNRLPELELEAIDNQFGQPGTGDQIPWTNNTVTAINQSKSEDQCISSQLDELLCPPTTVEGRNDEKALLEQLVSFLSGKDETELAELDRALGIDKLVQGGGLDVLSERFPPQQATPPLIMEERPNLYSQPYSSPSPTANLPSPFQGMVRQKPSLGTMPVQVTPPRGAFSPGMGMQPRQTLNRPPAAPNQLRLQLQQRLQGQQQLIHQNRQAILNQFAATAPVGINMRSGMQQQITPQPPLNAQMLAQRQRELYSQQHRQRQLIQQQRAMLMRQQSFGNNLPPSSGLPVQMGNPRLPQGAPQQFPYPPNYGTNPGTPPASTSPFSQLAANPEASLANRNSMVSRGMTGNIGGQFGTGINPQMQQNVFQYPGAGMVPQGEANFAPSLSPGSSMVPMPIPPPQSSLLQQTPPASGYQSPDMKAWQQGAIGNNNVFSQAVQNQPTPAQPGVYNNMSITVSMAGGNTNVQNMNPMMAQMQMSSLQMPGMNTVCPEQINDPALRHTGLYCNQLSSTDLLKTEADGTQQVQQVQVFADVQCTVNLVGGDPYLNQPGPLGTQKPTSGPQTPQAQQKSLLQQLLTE

Compound	inhibition [1]	inhibition [2]	inhibition [3]	inhibition [4]
Nc1ccc(Cn2ccc3c4c(N)nc(N)nc4ccc32)cc1	66.1% (active)	32% (active)	67.7% (active)	36.9% (active)
COc1cccc(/C=N/NC(=O)c2cc(-c3cccn3C)n[nH]2)c1O	41.2%	35.7% (active)	37.6%	35.6% (active)
O=C(NC(=S)/C(=C1\CCCCCN1)[N+](=O)[O-])c1ccccc1	32.1%	9.73%	-25.3%	-33%
CC1CCN(Cc2c(C(=O)N/N=C/c3ccccc3O)nnn2-c2nonc2N)CC1	57.7% (active)	41.1% (active)	64.4% (active)	56.8% (active)
COc1cccc(C(=O)Nc2nc(-c3ccc(S(=O)(=O)N4CCOCC4)cc3)cs2)c1	3.89%	9.14%	-19.1%	-0.53%
CC(C)(C)NC(=O)CSc1nc2ccc(NC(=O)CSc3nnnn3Cc3ccccc3)cc2s1	0.03%	28.7%	3.45%	26.4% (active)
c1ccc(-c2noc(-c3ccc4c(c3)OCO4)n2)nc1	17.6%	7.86%	8.09%	33.7% (active)
Cc1ccc2c(C)nc(Nc3nc(CSc4nc5ccccc5[nH]4)cc(=O)[nH]3)nc2c1	12.4%	16.1%	-14.6%	17.5%
CCN(CC)S(=O)(=O)c1cccc(NC(=O)COC(=O)c2[nH]c(C)c(C(C)=O)c2C)c1	20%	42.5% (active)	6.19%	42.8% (active)
C/C(=N\Nc1ccc2nncn2n1)c1ccccn1	70.3% (active)	65.5% (active)	62% (active)	56.6% (active)
COc1ccc(-c2cn[nH]c2-c2ccc(OCc3ccc([N+](=O)[O-])cc3)cc2O)cc1	33.1%	34% (active)	39.1%	27.4% (active)
Cc1cccc(C)c1-c1ccc(CN2C(CC(C)C)C(=O)N(Cc3cn(CC4CCCCC4)nn3)CCS2(=O)=O)cc1 (stereo unspecified)	21.1%	21.2%	24.4%	22.6%
CCOC(=O)c1ccccc1OC(=O)NNc1ccccc1	15.6%	46.1% (active)	11.2%	38.8% (active)
CC(C)c1ccc(/C=N/Nc2ccc(C(=O)O)cc2)cc1	-6.28%	-26.7%	-72.5%	-51.3%
O=C(N/N=C\c1c(O)ccc2ccccc12)c1cncc(Br)c1	83% (active)	84% (active)	77.7% (active)	80.5% (active)
O=C(Nc1nc(-c2ccccc2)cs1)C1CCCN(S(=O)(=O)c2ccccc2)C1 (stereo unspecified)	-1.67%	16.4%	-23.1%	22.9%
Cc1ccc(S(=O)(=O)N(C)Cc2ccc(C(=O)N/N=C/c3ccc(OC(F)F)cc3OC(F)F)cc2)cc1	10.9%	18.8%	-28.9%	20%
CN([C@@H](Cc1ccc(OS(=O)(=O)c2cccc3cnccc23)cc1)C(=O)N1CCN(c2ccccc2)CC1)S(=O)(=O)c1cccc2cnccc12	-2.66%	30.3% (active)	-4.42%	31.2% (active)
COc1ccc(-c2csc3ncnc(NCCCO)c23)cc1	66.3% (active)	46.3% (active)	50.2% (active)	49.8% (active)
Cc1ccc(C(=O)NCCn2cc(SCC(=O)Nc3nnc(C)s3)c3ccccc32)cc1	18.6%	4.22%	-32.5%	-0.04%
COc1ccc2c(c1OC)C(=O)N1c3ccccc3C(=O)N(c3ccc(F)cc3)C21 (stereo unspecified)	7.69%	4.54%	-3.13%	3.89%
COc1ccc(-n2ncc3c(N4CCCCC4)ncnc32)cc1	51.2% (active)	41.7% (active)	-11.5%	23.9%
CC1(C)CCSC(/C=C/c2ccccc2)=N1	62.4% (active)	45.5% (active)	46.1%	39.8% (active)
Cc1cc(C)c2c(N)c3ccccc3nc2n1	15.2%	54.6% (active)	3.44%	53.4% (active)
C#CC[N+](C)(C)CCCCCCCCCC	18.6%	23.2%	9.87%	16.1%
CCN(CC)S(=O)(=O)c1ccc(/C=C/C(=O)Nc2ccc(F)c(F)c2F)cc1	-25.9%	30.7% (active)	3.76%	28.7% (active)
Cc1cc(CNC(=O)c2cccc([N+](=O)[O-])c2C)c2ccccc2n1	13.9%	41.2% (active)	16%	35.8% (active)

Compound	inhibition [1]	inhibition [2]	inhibition [3]	inhibition [4]
Cc1cc2[nH]c3ccccc3c2c(C)n1	-0.94%	18.7%	-3.38%	9.89%
Cc1ccc(NC(=O)CCC(=O)N/N=C/c2ccc(O)cc2O)cc1	7.69%	7.07%	20.4%	15.4%
COc1cc2c(cc1OC)C(C)N(C(=O)c1cccc([N+](=O)[O-])c1)CC2 (stereo unspecified)	34%	23.4%	17.3%	22.3%
CCCCOC(=O)c1[nH]c2c(c1C)C(=O)CC(c1cc(OC)c(OC)c(OC)c1)C2 (stereo unspecified)	8.2%	28%	-1.5%	32.1% (active)
c1ccc2c(-c3cncc4ccccc34)cncc2c1	31.4%	32.7% (active)	36.4%	28% (active)
COc1ccc(C(=O)N/N=C/c2cc(Br)ccc2O)cc1OC	26.2%	37.5% (active)	22%	42.5% (active)
Nc1ccc(-c2cnc(N)c(C(=O)c3cccnc3)n2)cn1	85.8% (active)	55.7% (active)	74.3% (active)	56% (active)
O=[N+]([O-])c1ccc(O)c(/C=N/Nc2ccc(Cl)nn2)c1	87.2% (active)	83.6% (active)	73.1% (active)	82.2% (active)
COc1ccc2cc3c(N)nn(C(=O)c4ccc(F)cc4)c3nc2c1	69.8% (active)	36.1% (active)	56.7% (active)	36.3% (active)
O=C(Nc1cccc(Cl)c1)Nc1nnc(-c2ccncc2)s1	40.1%	31.9% (active)	28.5%	23.7%
Cc1cc(C)nc(/N=C(\N)Nc2ccc(-c3ccccc3)cc2)n1	9.37%	33.3% (active)	21.7%	30.1% (active)
CCCC(=O)NC(c1ccccc1OC)c1ccc2cccnc2c1O (stereo unspecified)	61.1% (active)	37.8% (active)	52.2% (active)	41.9% (active)
Cn1c(=O)c2c(nc(NCc3ccco3)n2C/C=C/c2ccccc2)n(C)c1=O	36.4%	44% (active)	18.6%	39.9% (active)
CC(C)Cn1c(N)c(C(=O)CSc2ccc3c(c2)OCCO3)c(=O)n(C)c1=O	35.5%	56.9% (active)	46%	51.9% (active)
C(=Cc1cnc2ccccc2n1)c1ccc2c(c1)OCO2	58.3% (active)	25.1%	-41.3%	21.3%
CC(=O)NC(C)c1cc(Cl)c2cccnc2c1O (stereo unspecified)	20.2%	2.75%	10.6%	2.16%
Cc1cc(C)c2nc3nc(C)c(C)cc3c(N)c2c1	13.7%	49.7% (active)	5.02%	48% (active)
Nc1nc(=O)n(C2CC(O)C(CO)O2)cc1F (stereo unspecified)	58.5% (active)	37.5% (active)	57.2% (active)	40.9% (active)
Cn1c(/C=C/c2ccc(Cl)cc2Cl)c([N+](=O)[O-])c(=O)n(C)c1=O	62.2% (active)	51.5% (active)	47.2% (active)	56.3% (active)
Cc1ccc2occ(/C=N/NC(=O)c3ccncc3)c(=O)c2c1	21.2%	15.1%	20.3%	14.4%
Nc1ncnc(NCc2ccc(F)cc2)c1[N+](=O)[O-]	62.7% (active)	29.8% (active)	52.7% (active)	29.9% (active)
CN(C)CC(C(=O)c1ccccc1)c1ccccc1 (stereo unspecified)	38.8%	46.8% (active)	32%	41.8% (active)
COc1cccc2nc3c(C(=O)NCCN(C)C)cccc3cc12	35.9%	39.9% (active)	46.5%	32.7% (active)
CC(C)CCNC(=O)C(c1ccncc1)N(Cc1cccs1)C(=O)Cn1nnc(-c2ccc(F)cc2)n1 (stereo unspecified)	66.2% (active)	54.1% (active)	46.3%	52.2% (active)
Cc1cc(C(=O)NNc2ccc(F)cc2)no1	9%	7.33%	-4.64%	8.26%
CCCCCCCCCn1c2c(c(=N)c3c1CCC3)CCC2	89.7% (active)	85.2% (active)	71.4% (active)	84.8% (active)
CN(C)c1ccc(Nc2ncnc3ccc(Br)cc23)cc1	47.3% (active)	30.8% (active)	40.8%	20.2%
